Bioassay records as filed in PubChem.
D2 antagonist = antagonists of human D2 dopamine receptor | inhibition, % at 10 µM | 340,000 compounds, 2% hits | HEK293 TREx D2 cells, calcium flux, dopamine EC80; in the data active = inhibition above about 30%; inactive = below that, where a call was filed; also: 0% is about no effect
Target sequence (P14416 whole entry, looked up): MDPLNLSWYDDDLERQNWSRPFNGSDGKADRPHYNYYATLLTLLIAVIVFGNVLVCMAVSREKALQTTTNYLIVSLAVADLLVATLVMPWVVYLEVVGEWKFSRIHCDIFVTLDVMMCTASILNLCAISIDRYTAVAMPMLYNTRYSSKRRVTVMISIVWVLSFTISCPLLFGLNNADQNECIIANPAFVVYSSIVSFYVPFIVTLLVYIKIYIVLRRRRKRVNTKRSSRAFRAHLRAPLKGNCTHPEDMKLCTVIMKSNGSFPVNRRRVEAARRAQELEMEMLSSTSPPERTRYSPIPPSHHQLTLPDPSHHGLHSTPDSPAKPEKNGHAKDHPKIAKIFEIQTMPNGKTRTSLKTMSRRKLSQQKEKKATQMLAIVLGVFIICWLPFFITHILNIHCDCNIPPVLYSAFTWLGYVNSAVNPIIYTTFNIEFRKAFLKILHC
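Measurement of antagonist activity uses fluorescent calcium dye in inducible HEK293 T-REx D2 cells: 10 s baseline, compound addition with 180 s read, EC80 dopamine addition with a further 180 s read.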
D2 PAM-1 = positively modulates the human D2 dopamine receptor allosterically; P14416; HEK293 T-REx D2, calcium flux, EC20 dopamine potentiation; potentiation, % at 10 µM; 340,000 compounds, 0.34% hits;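 active = potentiation over 3 SD above the plate norm, cut at about 30% in these data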; also: 0% is about no effect
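Cells plated with tetracycline inducer and held overnight at 30 C; calcium dye loaded 30–90 min at room temperature; baseline taken, compound added and read 180 s; EC20 dopamine then added and read 180 s.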
D2 ag-1 = agonists of human D2 dopamine receptor | P14416 | 340,000 compounds, 0.53% hits | HEK293 T-REx D2 cells, calcium flux agonist mode | activation, % at 2 µM;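 active = activation over 3 SD above normal in the single-dose calcium agonist read, cut at about 30% in these data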; also: 0% is about no effect
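Agonism is scored from calcium flux in a force-coupled, inducible HEK293 cell line expressing D2, read kinetically for 180 s after compound addition against dopamine controls.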
D2 ag-2 = agonists of human D2 dopamine receptor (beta-arrestin); P14416; DiscoveRx PathHunter D2 beta-arrestin, luminescence, 90 min; 100% = 57 uM dopamine signal; activation, % (test concentration not listed); 360,000 compounds, 0.084% hits; AID 624465; in the data active = activation above about 40%; inconclusive = between about 15% and that limit
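Agonist mode: compounds alone added to overnight-plated D2 PathHunter cells for 90 min at 37 C, with 57 uM final dopamine (EC100) defining full response. Beta-arrestin recruitment detected by chemiluminescent reagent, read after 1 h at ambient temperature.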
D2 PAM-2 = human D2 receptor positive allosteric modulation; P14416; DiscoveRx D2 beta-arrestin cells, luminescence, 90 min; 100% = 57 uM dopamine signal; potentiation, % (test concentration not listed); 360,000 compounds, 0.23% hits; in the data active = potentiation above about 50%; inconclusive = mostly about 30% to 49%
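PathHunter D2 cells, attached overnight at 37 deg C, received compound in DMSO plus dopamine at EC20 (50 nM final) for 90 min at 37 deg C. Beta-arrestin recruitment was read as luminescence after 1 h with detection reagent at ambient temperature.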
Numbers without * were called inactive. This is a sample that favours compounds with a hit; in the whole collection about 2.4% have one here.

How did CN(C)CC(O)COc1cccc(OCC(O)CN(C)C)c1 (configuration not stated) do in these assays?
D2 antagonist: 55*; D2 PAM-1: -5; D2 ag-1: 0; D2 ag-2: -3; D2 PAM-2: -4

What do the screens show for `Cc1ccc(CNC(=O)NC2COc3ccccc3C2)cc1` (configuration not stated)?
D2 PAM-1: 7; D2 ag-1: -1

What do the screens show for `COc1ccccc1N1CCN(Cc2ccc(O)c3ncccc23)CC1`?
D2 antagonist: -26; D2 PAM-1: 16; D2 ag-1: 0; D2 ag-2: -10; D2 PAM-2: -28

Results for COc1cc(C(=O)NC(C)c2ccc(-n3ccnc3)cc2)cc(OC)c1C (configuration not stated) ?
D2 antagonist: 8; D2 PAM-1: 31*; D2 ag-1: -1; D2 ag-2: -3; D2 PAM-2: -21

What do the screens show for `CC1CN(CCCCOc2ccc(Cl)c3ccccc23)CC(C)O1` (configuration not stated)?
D2 antagonist: 58*; D2 PAM-1: -24; D2 ag-1: -2; D2 ag-2: 0; D2 PAM-2: -12

How did Cc1oc(-c2cccs2)nc1CN1CCC(C(=O)N2CCCC2)CC1 do in these assays?
D2 antagonist: 23; D2 PAM-1: -10; D2 ag-1: -2; D2 ag-2: -4; D2 PAM-2: -11

How did CCN1CCC[C@H]1CNC(=O)c1cc(S(N)(=O)=O)ccc1OC do in these assays?
D2 antagonist: 87*; D2 PAM-1: -23; D2 ag-1: 1

Results for C=CCc1ccccc1OCC(O)CN1CCN(Cc2ccc3c(c2)OCO3)CC1 (configuration not stated) ?
D2 antagonist: 64*; D2 PAM-1: -24; D2 ag-1: 1; D2 ag-2: 2; D2 PAM-2: -14

What do the screens show for `Cc1cc(OCC(=O)Nc2sc3c(c2C#N)CC(C)(C)NC3(C)C)c(C(C)C)cc1Cl`?
D2 antagonist: 34*; D2 PAM-1: 7; D2 ag-1: 0; D2 ag-2: 3; D2 PAM-2: -2

How did O=C(NCC1CCCO1)C(=Cc1cccc([N+](=O)[O-])c1)C(=O)NCC1CCCO1 (configuration not stated) do in these assays?
D2 antagonist: 1; D2 PAM-1: 8; D2 ag-1: 1; D2 ag-2: 3; D2 PAM-2: -3

How did CCOC(=O)C1CCN(CCCSc2ccc(Cl)cc2)CC1 do in these assays?
D2 antagonist: 46*; D2 PAM-1: -21; D2 ag-1: 0; D2 ag-2: -2; D2 PAM-2: -27

What do the screens show for `CCN(CC)c1ccc(C(=O)N2CCc3c([nH]c4ccccc34)C2c2ccc(F)cc2)cc1` (configuration not stated)?
D2 PAM-1: -12; D2 ag-1: 0

How did COc1ccc(Cl)cc1NC(=O)CSc1nc(N2CCOCC2)nc(N2CCOCC2)n1 do in these assays?
D2 antagonist: 17; D2 PAM-1: 6; D2 ag-1: 0; D2 ag-2: 1; D2 PAM-2: -5

Results for COC(=O)c1ccc(/C=C/c2c(-c3ccc(OC)cc3)oc3ccccc23)cc1 ?
D2 antagonist: 47*; D2 PAM-1: 4; D2 ag-1: 1; D2 ag-2: 0; D2 PAM-2: -4

How did CC(C)(C)NC(=O)C(c1ccc(-c2ccccc2)cc1)N(C[C@H]1CC[C@@H]([C@@H]2CC[C@H](CO)O2)O1)C(=O)c1ccccc1F (some centres not stated) do in these assays?
D2 ag-2: 0

What do the screens show for `COc1ccc(CNC(=O)c2cnc(N3CCCC3)nc2C)cc1`?
D2 PAM-1: 10; D2 ag-1: 2

Results for O=C(Cc1cnn(-c2ccccc2)c1)c1ccc(O)c(O)c1O ?
D2 antagonist: -2; D2 PAM-1: 7; D2 ag-1: 0; D2 ag-2: inconclusive; D2 PAM-2: 110*

Results for Cc1c(C(=O)NCCN2C(=O)S/C(=C\c3cccnc3)C2=O)cccc1[N+](=O)[O-] ?
D2 antagonist: -2; D2 PAM-1: 1; D2 ag-1: 0; D2 ag-2: 1; D2 PAM-2: -9

What do the screens show for `CCCCCCc1cc2cc(-c3nnc(-c4ccccc4O)o3)c(=O)oc2cc1O`?
D2 antagonist: 19; D2 PAM-1: -6; D2 ag-1: 39*; D2 ag-2: 6; D2 PAM-2: 2

How did CCOc1cc(-c2ccc(OC(=O)c3ccc(Cl)cc3)c(OC)c2)cc(=O)c2c(C)oc(C)c12 do in these assays?
D2 PAM-1: 9; D2 ag-1: 2

What do the screens show for `CCCN1C2CCCC1CC(NC(=S)Nc1cccc(C)c1C)C2` (configuration not stated)?
D2 antagonist: -16; D2 PAM-1: -10; D2 ag-1: 0; D2 ag-2: -3; D2 PAM-2: -13

What do the screens show for `Cc1cccc(NC(=O)CCCn2nc(C)c3c(C)n(-c4ccccc4)nc3c2=O)c1C`?
D2 PAM-1: -5; D2 ag-1: 0

Results for COC(=O)C1Sc2[nH]c(=O)sc2C(c2ccc(Cl)cc2)C1C(=O)OC (configuration not stated) ?
D2 antagonist: 38*; D2 PAM-1: 5; D2 ag-1: -1; D2 ag-2: -3; D2 PAM-2: -2

What do the screens show for `COc1ccc(C(=O)NNC(=O)c2ccc(C(C)(C)C)cc2)cc1`?
D2 antagonist: 5; D2 ag-1: 0; D2 ag-2: 5; D2 PAM-2: 7

Results for CCOC(=O)CN1C(=O)C(Sc2n[nH]c(-c3ccc(C)cc3)n2)CCc2ccccc21 (configuration not stated) ?
D2 antagonist: 61*; D2 PAM-1: -21; D2 ag-1: 0; D2 ag-2: -4; D2 PAM-2: -27

What do the screens show for `O=C(Nc1cccc(Cl)c1)NC1CC2CCC(C1)N2Cc1cccs1` (configuration not stated)?
D2 antagonist: 73*; D2 PAM-1: -17; D2 ag-1: 0; D2 ag-2: 1; D2 PAM-2: -4

Results for O=C1c2ccccc2CCCC12N=NCC2c1cccc2ccccc12 (configuration not stated) ?
D2 ag-2: inconclusive; D2 PAM-2: 119*

Results for O=C(CCCN1Cc2ccccc2C1)c1ccc(F)cc1 ?
D2 antagonist: 79*; D2 PAM-1: -6; D2 ag-1: 0; D2 ag-2: -3; D2 PAM-2: -23

What do the screens show for `CC(C)(C)OC(=O)N1CCC(c2c(C(=O)N3CCN(c4ccccn4)CC3)cnn2-c2ccccc2Cl)CC1`?
D2 PAM-1: -2; D2 ag-1: 0

How did CN(C(=O)CCl)C1CCCc2ccccc21 (configuration not stated) do in these assays?
D2 antagonist: -12; D2 PAM-1: 34*; D2 ag-1: 0; D2 ag-2: -4; D2 PAM-2: -15
